Measurements: PubChem BioAssay AID1159580 (chemical genetic matrix, 2015)
“And” between values parts separate entries of the source, which are not always exact repeats. Equal values may be shown once. The campaign covered roughly 5,500 compounds. About 2,000 (36%) were called active. Roughly 18% stayed inconclusive and do not appear here. Cut-off read from the data, not from the text of the source: active = normalized growth mostly below about 0.91 (no sharp cut-off); inconclusive = no clear call, values can overlap the other calls; inactive = mostly above about 0.92. The list shows a part of the results.

Experiment: chemical genetic growth profiling, strain panel (AID 1159580);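 note: tested at 20 µM; growth read once vehicle control cultures reached saturation at 30 °C; 1 = growth at the plate median or of vehicle wells; lower values mean less growth of the strain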
Details: S. cerevisiae deletion strains, growth OD

Measured: normalized growth

C[C@]12CCC3C(CC[C@]4(O)C[C@@H](O)CC[C@]34C=O)[C@@]1(O)CCC2C1=CC(=O)OC1 (stereo not given in full)
active: locus YER015W, strain faa2, active compounds read low 0.922
inactive: locus YAL021C, strain ccr4, active compounds read low 0.92 | locus YAL026C, strain drs2, active compounds read low 0.983 | locus YAL030W, strain snc1, active compounds read low 0.975 | locus YBL061C, strain skt5, active compounds read low 0.979 | locus YBR009C, strain hhf1, active compounds read low 0.967 | locus YBR021W, strain FUR4, active compounds read low 1 | locus YBR023C, strain chs3, active compounds read low 0.98 | locus YBR171W, strain sec66, active compounds read low 0.986 | locus YBR229C, strain ROT2, active compounds read low 0.94 | locus YBR231C, strain swc5, active compounds read low 0.995 | locus YBR279W, strain paf1, active compounds read low 0.986 | locus YCL011C, strain gbp2, active compounds read low 0.943 | locus YCL016C, strain dcc1, active compounds read low 0.958 | locus YCL029C, strain bik1, active compounds read low 0.962 | locus YCL069W, strain vba3, active compounds read low 0.981 | locus YCR088W, strain abp1, active compounds read low 0.988 | locus YDL005C, strain med2, active compounds read low 0.969 | locus YDL035C, strain GPR1, active compounds read low 0.964 | locus YDL040C, strain nat1, active compounds read low 0.992 | locus YDL074C, strain BRE1, active compounds read low 1.01 | locus YDL101C, strain DUN1, active compounds read low 0.987 | locus YDL185W, strain tfp1, active compounds read low 0.962 | locus YDL192W, strain arf1, active compounds read low 0.976 | locus YDR001C, strain nth1, active compounds read low 0.967 | locus YDR069C, strain doa4, active compounds read low 0.986 | locus YDR101C, strain arx1, active compounds read low 0.97 | locus YDR137W, strain rgp1, active compounds read low 0.971 | locus YDR159W, strain sac3, active compounds read low 1.05 | locus YDR162C, strain NBP2, active compounds read low 0.975 | locus YDR195W, strain ref2 1.01 | locus YDR297W, strain sur2, active compounds read low 0.994 | locus YDR318W, strain mcm21, active compounds read low 0.98 | locus YDR334W, strain swr1, active compounds read low 0.978 | locus YDR335W, strain msn5, active compounds read low 0.989 | locus YDR388W, active compounds read low 0.982 | locus YDR392W, strain spt3, active compounds read low 0.889 | locus YDR502C, strain sam2, active compounds read low 0.99 | locus YEL003W, strain gim4, active compounds read low 0.991 | locus YEL037C, strain rad23, active compounds read low 0.979 | locus YEL061C, strain CIN8 (second series), active compounds read low 0.984 | locus YEL061C, strain CIN8, active compounds read low 0.986 | locus YER016W, strain bim1, active compounds read low 0.991 | locus YER110C, active compounds read low 0.98 | locus YER111C, strain swi4, active compounds read low 1.02 | locus YER155C, strain BEM2 (second series), active compounds read low 1.06 | locus YER155C, strain BEM2, active compounds read low 0.994 | locus YER167W, strain BCK2, active compounds read low 0.984 | locus YFR010W, strain ubp6, active compounds read low 0.982 | locus YGL078C, strain dbp3, active compounds read low 0.996 | locus YGL086W, strain mad1, active compounds read low 0.992 | locus YGL167C, strain pmr1, active compounds read low 0.965 | locus YGL173C, strain kem1, active compounds read low 0.994 | locus YGL227W, strain vid30, active compounds read low 0.998 | locus YGL240W, strain doc1, active compounds read low 1.03 | locus YGL248W, strain PDE1, active compounds read low 1 | locus YGL253W, strain hxk2, active compounds read low 0.985 | locus YGR135W, strain pre9, active compounds read low 0.975 | locus YGR229C, strain SMI1, active compounds read low 0.991 | locus YGR252W, strain gcn5, active compounds read low 0.988 | locus YHR013C, strain ard1, active compounds read low 0.953 | locus YHR027C, strain rpn1, active compounds read low 0.973 | locus YHR030C, strain SLT2, active compounds read low 0.991 and 0.995 | locus YHR079C, strain IRE1 (second series), active compounds read low 0.98 | locus YHR079C, strain IRE1, active compounds read low 0.988 | locus YHR094C, strain hxt1, active compounds read low 0.976 | locus YHR129C, strain ARP1, active compounds read low 0.989 | locus YHR142W, strain chs7, active compounds read low 0.971 | locus YHR200W, strain rpn10, active compounds read low 0.964 | locus YIL066C, strain RNR3, active compounds read low 0.95 | locus YIL073C, strain SPO22, active compounds read low 0.958 | locus YIL125W, strain kgd1, active compounds read low 0.969 | locus YIR030C, strain dcg1, active compounds read low 0.975 | locus YJL092W, strain hpr5, active compounds read low 0.97 | locus YJL095W, strain BCK1 (second series), active compounds read low 0.98 | locus YJL095W, strain BCK1, active compounds read low 1.05 and 1.01 | locus YJL115W, strain asf1, active compounds read low 0.968 | locus YJL129C, strain trk1, active compounds read low 0.999 | locus YJL134W, strain LCB3, active compounds read low 0.98 | locus YJL154C, strain vps35, active compounds read low 0.984 | locus YJL164C, strain tpk1, active compounds read low 0.933 | locus YJL166W, strain qcr8, active compounds read low 1 | locus YJL168C, strain set2, active compounds read low 0.982 | locus YJL187C, strain SWE1 (second series), active compounds read low 1.01 | locus YJR043C, strain POL32, active compounds read low 0.964
